Measurements from PubChem BioAssay AID1159580 (chemical genetic matrix, 2015).
Where “and” joins values, the source holds several entries; their conditions need not be identical. Identical values can stand only once. Out of some 5,500 compounds screened, about 2,000 (36%) were called active. Inconclusive results (about 18%) are left out. Cut-off read from the data, not from the text of the source: active = normalized growth mostly below about 0.91 (no sharp cut-off); inconclusive = no clear call, values can overlap the other calls; inactive = mostly above about 0.92. The list shows a part of the results.

Assay: chemical genetic growth profiling, strain panel (AID 1159580);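 note: tested at 20 µM; growth read once vehicle control cultures reached saturation at 30 °C; 1 = growth at the plate median or of vehicle wells; lower values mean less growth of the strain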
Details: growth OD

Measured: normalized growth

CC(C)[N+](C)(CCOC(=O)C1c2ccccc2Oc2ccccc21)C(C)C
inactive: S. cerevisiae deletion strains, locus YJR075W, strain HOC1, stronger effect = lower value 1.02 | S. cerevisiae deletion strains, locus YKL009W, strain mrt4, stronger effect = lower value 1.02 | S. cerevisiae deletion strains, locus YKL068W, stronger effect = lower value 1.01 | S. cerevisiae deletion strains, locus YKL085W, strain MDH1 (second series), stronger effect = lower value 1.01 | S. cerevisiae deletion strains, locus YKL085W, strain MDH1, stronger effect = lower value 1.01 | S. cerevisiae deletion strains, locus YKL160W, strain elf1, stronger effect = lower value 1.04 | S. cerevisiae deletion strains, locus YKL190W, strain CNB1, stronger effect = lower value 1.02 | S. cerevisiae deletion strains, locus YKR001C, strain vps1, stronger effect = lower value 1.01 | S. cerevisiae deletion strains, locus YKR026C, strain gcn3, stronger effect = lower value 0.997 | S. cerevisiae deletion strains, locus YKR091W, strain srl3, stronger effect = lower value 0.994 | S. cerevisiae deletion strains, locus YLL001W, strain dnm1, stronger effect = lower value 1.01 | S. cerevisiae deletion strains, locus YLL026W, stronger effect = lower value 1.02 | S. cerevisiae deletion strains, locus YLL041C, strain sdh2, stronger effect = lower value 1 | S. cerevisiae deletion strains, locus YLR027C, strain aat2, stronger effect = lower value 1 | S. cerevisiae deletion strains, locus YLR039C, strain RIC1, stronger effect = lower value 1.05 | S. cerevisiae deletion strains, locus YLR058C, strain SHM2, stronger effect = lower value 1.01 | S. cerevisiae deletion strains, locus YLR102C, strain apc9, stronger effect = lower value 1 | S. cerevisiae deletion strains, locus YLR113W, strain HOG1, stronger effect = lower value 1.02 | S. cerevisiae deletion strains, locus YLR221C, strain rsa3, stronger effect = lower value 0.996 | S. cerevisiae deletion strains, locus YLR258W, strain gsy2, stronger effect = lower value 1.02 | S. cerevisiae deletion strains, locus YLR262C, strain YPT6 (second series), stronger effect = lower value 1 | S. cerevisiae deletion strains, locus YLR262C, strain YPT6, stronger effect = lower value 1.07 | S. cerevisiae deletion strains, locus YLR268W, strain sec22, stronger effect = lower value 1.02 | S. cerevisiae deletion strains, locus YLR320W, strain mms22, stronger effect = lower value 0.985 | S. cerevisiae deletion strains, locus YLR330W, strain CHS5, stronger effect = lower value 1 | S. cerevisiae deletion strains, locus YLR342W, strain FKS1 (second series), stronger effect = lower value 1.02 | S. cerevisiae deletion strains, locus YLR342W, strain FKS1, stronger effect = lower value 1.02 | S. cerevisiae deletion strains, locus YLR357W, strain rsc2, stronger effect = lower value 1.02 | S. cerevisiae deletion strains, locus YLR370C, strain arc18, stronger effect = lower value 1.01 | S. cerevisiae deletion strains, locus YLR371W, strain rom2, stronger effect = lower value 1.01 | S. cerevisiae deletion strains, locus YLR384C, strain iki3, stronger effect = lower value 1.02 | S. cerevisiae deletion strains, locus YLR418C, strain cdc73, stronger effect = lower value 1.02 | S. cerevisiae deletion strains, locus YML016C, strain PPZ1, stronger effect = lower value 1 | S. cerevisiae deletion strains, locus YML032C, strain rad52, stronger effect = lower value 1.01 | S. cerevisiae deletion strains, locus YML120C, strain ndi1, stronger effect = lower value 1.01 | S. cerevisiae deletion strains, locus YML124C, strain tub3, stronger effect = lower value 1.01 | S. cerevisiae deletion strains, locus YMR058W, strain fet3, stronger effect = lower value 1 | S. cerevisiae deletion strains, locus YMR078C, strain ctf18, stronger effect = lower value 1 | S. cerevisiae deletion strains, locus YMR125W, strain sto1, stronger effect = lower value 1 | S. cerevisiae deletion strains, locus YMR129W, stronger effect = lower value 1.01 | S. cerevisiae deletion strains, locus YMR205C, strain PFK2, stronger effect = lower value 0.998 | S. cerevisiae deletion strains, locus YMR223W, strain ubp8, stronger effect = lower value 0.994 | S. cerevisiae deletion strains, locus YMR231W, strain pep5, stronger effect = lower value 1.01 | S. cerevisiae deletion strains, locus YMR307W, strain GAS1, stronger effect = lower value 1.01 and 1.02 | S. cerevisiae deletion strains, locus YNL067W, strain RPL9B, stronger effect = lower value 1.01 | S. cerevisiae deletion strains, locus YNL071W, strain lat1, stronger effect = lower value 1.01 | S. cerevisiae deletion strains, locus YNL128W, strain TEP1, stronger effect = lower value 1.02 | S. cerevisiae deletion strains, locus YNL153C, strain GIM3, stronger effect = lower value 1.01 and 0.989 | S. cerevisiae deletion strains, locus YNL175C, strain NOP13, stronger effect = lower value 1.02 | S. cerevisiae deletion strains, locus YNL183C, strain NPR1, stronger effect = lower value 0.971 | S. cerevisiae deletion strains, locus YNL197C, strain WHI3, stronger effect = lower value 0.999 | S. cerevisiae deletion strains, locus YNL209W, strain ssb2, stronger effect = lower value 1.01 | S. cerevisiae deletion strains, locus YNL224C, strain SQS1, stronger effect = lower value 1 | S. cerevisiae deletion strains, locus YNL233W, strain BNI4, stronger effect = lower value 1.01 | S. cerevisiae deletion strains, locus YNL248C, strain rpa49, stronger effect = lower value 1.04 | S. cerevisiae deletion strains, locus YNL250W, strain rad50, stronger effect = lower value 1.02 | S. cerevisiae deletion strains, locus YNL271C, strain bni1, stronger effect = lower value 1.01 | S. cerevisiae deletion strains, locus YNL298W, strain CLA4, stronger effect = lower value 1.03 | S. cerevisiae deletion strains, locus YNL307C, strain MCK1, stronger effect = lower value 1 | S. cerevisiae deletion strains, locus YNL322C, strain KRE1 (second series), stronger effect = lower value 1.02 | S. cerevisiae deletion strains, locus YNR049C, strain mso1, stronger effect = lower value 1.01 | S. cerevisiae deletion strains, locus YNR052C, strain pop2, stronger effect = lower value 1.01 | S. cerevisiae deletion strains, locus YOL006C, strain TOP1, stronger effect = lower value 1 | S. cerevisiae deletion strains, locus YOL012C, strain htz1 0.959 | S. cerevisiae deletion strains, locus YOL147C, strain pex11, stronger effect = lower value 1.01 | S. cerevisiae deletion strains, locus YOR001W, strain rrp6, stronger effect = lower value 0.976 | S. cerevisiae deletion strains, locus YOR061W, strain CKA2, stronger effect = lower value 1.01 | S. cerevisiae deletion strains, locus YOR069W, strain VPS5, stronger effect = lower value 1 | S. cerevisiae deletion strains, locus YOR070C, strain gyp1, stronger effect = lower value 1.01 | S. cerevisiae deletion strains, locus YOR080W, strain dia2, stronger effect = lower value 1.01 | S. cerevisiae deletion strains, locus YOR083W, strain WHI5 (second series), stronger effect = lower value 1.01 | S. cerevisiae deletion strains, locus YOR083W, strain WHI5, stronger effect = lower value 0.979 | S. cerevisiae deletion strains, locus YOR106W, strain vam3, stronger effect = lower value 1.03 | S. cerevisiae deletion strains, locus YOR136W, strain idh2, stronger effect = lower value 1 | S. cerevisiae deletion strains, locus YOR144C, strain elg1, stronger effect = lower value 1 | S. cerevisiae deletion strains, locus YOR184W, strain ser1, stronger effect = lower value 1.01 | S. cerevisiae deletion strains, locus YOR231W, strain MKK1, stronger effect = lower value 0.991 | S. cerevisiae deletion strains, locus YOR265W, strain rbl2, stronger effect = lower value 1 | S. cerevisiae deletion strains, locus YOR270C, strain vph1, stronger effect = lower value 1.04 | S. cerevisiae deletion strains, locus YOR290C, strain snf2, stronger effect = lower value 1.02 | S. cerevisiae deletion strains, locus YOR316C, strain cot1, stronger effect = lower value 1.01 | S. cerevisiae deletion strains, locus YPL051W, strain arl3, stronger effect = lower value 1.02 | S. cerevisiae deletion strains, locus YPL055C, strain LGE1, stronger effect = lower value 1.01 | S. cerevisiae deletion strains, locus YPL078C, strain atp4, stronger effect = lower value 1.02 | S. cerevisiae deletion strains, locus YPL106C, strain sse1, stronger effect = lower value 1.01 | S. cerevisiae deletion strains, locus YPL240C, strain hsp82, stronger effect = lower value 1.01 | S. cerevisiae deletion strains, locus YPL241C, strain CIN2, stronger effect = lower value 1.01 | S. cerevisiae deletion strains, locus YPL256C, strain CLN2, stronger effect = lower value 1.06 | S. cerevisiae deletion strains, locus YPR119W, strain clb2, stronger effect = lower value 0.996 | S. cerevisiae deletion strains, locus YPR141C, strain kar3, stronger effect = lower value 1.01 | S. cerevisiae deletion strains, locus YPR163C, strain tif3, stronger effect = lower value 1 | S. cerevisiae deletion strains, locus YPR167C, strain met16, stronger effect = lower value 1 | S. cerevisiae deletion strains, strain wtn01, stronger effect = lower value 1.01 | S. cerevisiae strains, strain wild type, stronger effect = lower value 1
